Measurements from the supplement of paper PMC11732987, “Enantioselective OTUD7B fragment discovery through chemoproteomics screening and high-throughput optimisation” (Communications Chemistry, 2025).

What was measured:
Test in all cases: log2 ratio of Biotin-Ahx-Ub-VS probe labelling (fragment/DMSO); higher = less target engagement (more negative = stronger competition), active = hit call of the paper (q ≤ 0.05, log2 ratio ≤ -1)
Details in all cases: compound concentration: 200 uM; treatment time: 3 h
[1] = target: T1, USP19 (UniProt O94966)
T1 sequence (whole entry): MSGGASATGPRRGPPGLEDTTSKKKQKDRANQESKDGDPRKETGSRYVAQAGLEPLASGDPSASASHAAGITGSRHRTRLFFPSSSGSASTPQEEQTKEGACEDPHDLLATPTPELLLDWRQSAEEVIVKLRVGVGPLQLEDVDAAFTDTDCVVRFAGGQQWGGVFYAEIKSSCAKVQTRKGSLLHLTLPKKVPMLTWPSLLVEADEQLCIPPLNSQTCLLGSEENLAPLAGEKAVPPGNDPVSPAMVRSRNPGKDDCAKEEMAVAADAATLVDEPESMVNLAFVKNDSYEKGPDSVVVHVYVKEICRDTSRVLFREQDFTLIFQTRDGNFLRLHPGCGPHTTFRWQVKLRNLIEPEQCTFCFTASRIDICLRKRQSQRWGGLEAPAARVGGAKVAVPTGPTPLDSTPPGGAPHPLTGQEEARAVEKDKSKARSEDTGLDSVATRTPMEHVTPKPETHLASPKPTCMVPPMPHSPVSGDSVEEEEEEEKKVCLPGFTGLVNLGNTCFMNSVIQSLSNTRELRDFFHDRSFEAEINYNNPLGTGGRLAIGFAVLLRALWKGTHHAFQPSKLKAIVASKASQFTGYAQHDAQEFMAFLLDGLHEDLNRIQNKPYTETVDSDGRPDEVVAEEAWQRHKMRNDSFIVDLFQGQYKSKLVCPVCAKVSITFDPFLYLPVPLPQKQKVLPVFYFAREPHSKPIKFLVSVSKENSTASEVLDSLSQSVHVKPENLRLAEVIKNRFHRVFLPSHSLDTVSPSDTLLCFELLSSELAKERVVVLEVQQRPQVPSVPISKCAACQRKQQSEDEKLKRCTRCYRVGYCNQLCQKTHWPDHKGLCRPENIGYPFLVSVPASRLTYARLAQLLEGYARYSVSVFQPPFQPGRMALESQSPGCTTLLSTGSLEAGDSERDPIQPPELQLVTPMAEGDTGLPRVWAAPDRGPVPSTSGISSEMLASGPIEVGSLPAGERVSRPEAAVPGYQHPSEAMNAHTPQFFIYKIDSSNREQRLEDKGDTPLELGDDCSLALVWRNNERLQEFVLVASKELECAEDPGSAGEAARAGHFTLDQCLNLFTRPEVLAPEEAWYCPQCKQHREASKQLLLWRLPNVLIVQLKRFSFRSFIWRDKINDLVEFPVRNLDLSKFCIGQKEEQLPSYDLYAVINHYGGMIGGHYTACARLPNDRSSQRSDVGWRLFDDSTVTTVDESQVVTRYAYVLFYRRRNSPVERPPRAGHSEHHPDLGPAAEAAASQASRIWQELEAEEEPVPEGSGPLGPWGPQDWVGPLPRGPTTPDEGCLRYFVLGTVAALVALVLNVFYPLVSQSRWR
Outline: (§1)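 The table lists average log2 ratios of fragment over vehicle, from an unpaired t-test on global-median-normalised Spectronaut label-free quantities. Proteins with ≥2 unique peptides were used. Samples were HEK293T lysate (495 µg) treated in triplicate with fragment at 200 µM or vehicle for 3 h, then with Biotin-Ahx-Ub-VS (0.5 µM final) for 1 h, with labelled DUBs NeutrAvidin-enriched and run by diaPASEF LC-MS/MS.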

[2] = target: T2, USP22 (UniProt Q9UPT9)
T2 sequence (whole entry): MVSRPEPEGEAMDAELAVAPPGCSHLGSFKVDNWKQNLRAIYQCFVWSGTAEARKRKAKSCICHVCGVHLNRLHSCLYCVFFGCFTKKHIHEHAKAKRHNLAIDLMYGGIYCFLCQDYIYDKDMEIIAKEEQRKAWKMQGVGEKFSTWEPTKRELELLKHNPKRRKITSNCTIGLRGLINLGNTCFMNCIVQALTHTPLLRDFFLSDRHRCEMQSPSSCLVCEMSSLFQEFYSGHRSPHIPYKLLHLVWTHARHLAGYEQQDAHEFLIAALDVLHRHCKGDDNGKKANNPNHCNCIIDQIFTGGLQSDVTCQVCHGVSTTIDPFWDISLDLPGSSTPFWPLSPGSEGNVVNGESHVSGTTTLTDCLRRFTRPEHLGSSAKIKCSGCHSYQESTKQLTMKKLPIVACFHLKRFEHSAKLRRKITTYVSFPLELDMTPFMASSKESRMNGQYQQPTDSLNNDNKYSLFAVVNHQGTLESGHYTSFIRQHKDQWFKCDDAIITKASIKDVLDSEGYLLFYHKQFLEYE
Outline: as §1

[3] = target: USP24 (UniProt Q9UPU5)
Sequence of USP24 (Q9UPU5 whole entry): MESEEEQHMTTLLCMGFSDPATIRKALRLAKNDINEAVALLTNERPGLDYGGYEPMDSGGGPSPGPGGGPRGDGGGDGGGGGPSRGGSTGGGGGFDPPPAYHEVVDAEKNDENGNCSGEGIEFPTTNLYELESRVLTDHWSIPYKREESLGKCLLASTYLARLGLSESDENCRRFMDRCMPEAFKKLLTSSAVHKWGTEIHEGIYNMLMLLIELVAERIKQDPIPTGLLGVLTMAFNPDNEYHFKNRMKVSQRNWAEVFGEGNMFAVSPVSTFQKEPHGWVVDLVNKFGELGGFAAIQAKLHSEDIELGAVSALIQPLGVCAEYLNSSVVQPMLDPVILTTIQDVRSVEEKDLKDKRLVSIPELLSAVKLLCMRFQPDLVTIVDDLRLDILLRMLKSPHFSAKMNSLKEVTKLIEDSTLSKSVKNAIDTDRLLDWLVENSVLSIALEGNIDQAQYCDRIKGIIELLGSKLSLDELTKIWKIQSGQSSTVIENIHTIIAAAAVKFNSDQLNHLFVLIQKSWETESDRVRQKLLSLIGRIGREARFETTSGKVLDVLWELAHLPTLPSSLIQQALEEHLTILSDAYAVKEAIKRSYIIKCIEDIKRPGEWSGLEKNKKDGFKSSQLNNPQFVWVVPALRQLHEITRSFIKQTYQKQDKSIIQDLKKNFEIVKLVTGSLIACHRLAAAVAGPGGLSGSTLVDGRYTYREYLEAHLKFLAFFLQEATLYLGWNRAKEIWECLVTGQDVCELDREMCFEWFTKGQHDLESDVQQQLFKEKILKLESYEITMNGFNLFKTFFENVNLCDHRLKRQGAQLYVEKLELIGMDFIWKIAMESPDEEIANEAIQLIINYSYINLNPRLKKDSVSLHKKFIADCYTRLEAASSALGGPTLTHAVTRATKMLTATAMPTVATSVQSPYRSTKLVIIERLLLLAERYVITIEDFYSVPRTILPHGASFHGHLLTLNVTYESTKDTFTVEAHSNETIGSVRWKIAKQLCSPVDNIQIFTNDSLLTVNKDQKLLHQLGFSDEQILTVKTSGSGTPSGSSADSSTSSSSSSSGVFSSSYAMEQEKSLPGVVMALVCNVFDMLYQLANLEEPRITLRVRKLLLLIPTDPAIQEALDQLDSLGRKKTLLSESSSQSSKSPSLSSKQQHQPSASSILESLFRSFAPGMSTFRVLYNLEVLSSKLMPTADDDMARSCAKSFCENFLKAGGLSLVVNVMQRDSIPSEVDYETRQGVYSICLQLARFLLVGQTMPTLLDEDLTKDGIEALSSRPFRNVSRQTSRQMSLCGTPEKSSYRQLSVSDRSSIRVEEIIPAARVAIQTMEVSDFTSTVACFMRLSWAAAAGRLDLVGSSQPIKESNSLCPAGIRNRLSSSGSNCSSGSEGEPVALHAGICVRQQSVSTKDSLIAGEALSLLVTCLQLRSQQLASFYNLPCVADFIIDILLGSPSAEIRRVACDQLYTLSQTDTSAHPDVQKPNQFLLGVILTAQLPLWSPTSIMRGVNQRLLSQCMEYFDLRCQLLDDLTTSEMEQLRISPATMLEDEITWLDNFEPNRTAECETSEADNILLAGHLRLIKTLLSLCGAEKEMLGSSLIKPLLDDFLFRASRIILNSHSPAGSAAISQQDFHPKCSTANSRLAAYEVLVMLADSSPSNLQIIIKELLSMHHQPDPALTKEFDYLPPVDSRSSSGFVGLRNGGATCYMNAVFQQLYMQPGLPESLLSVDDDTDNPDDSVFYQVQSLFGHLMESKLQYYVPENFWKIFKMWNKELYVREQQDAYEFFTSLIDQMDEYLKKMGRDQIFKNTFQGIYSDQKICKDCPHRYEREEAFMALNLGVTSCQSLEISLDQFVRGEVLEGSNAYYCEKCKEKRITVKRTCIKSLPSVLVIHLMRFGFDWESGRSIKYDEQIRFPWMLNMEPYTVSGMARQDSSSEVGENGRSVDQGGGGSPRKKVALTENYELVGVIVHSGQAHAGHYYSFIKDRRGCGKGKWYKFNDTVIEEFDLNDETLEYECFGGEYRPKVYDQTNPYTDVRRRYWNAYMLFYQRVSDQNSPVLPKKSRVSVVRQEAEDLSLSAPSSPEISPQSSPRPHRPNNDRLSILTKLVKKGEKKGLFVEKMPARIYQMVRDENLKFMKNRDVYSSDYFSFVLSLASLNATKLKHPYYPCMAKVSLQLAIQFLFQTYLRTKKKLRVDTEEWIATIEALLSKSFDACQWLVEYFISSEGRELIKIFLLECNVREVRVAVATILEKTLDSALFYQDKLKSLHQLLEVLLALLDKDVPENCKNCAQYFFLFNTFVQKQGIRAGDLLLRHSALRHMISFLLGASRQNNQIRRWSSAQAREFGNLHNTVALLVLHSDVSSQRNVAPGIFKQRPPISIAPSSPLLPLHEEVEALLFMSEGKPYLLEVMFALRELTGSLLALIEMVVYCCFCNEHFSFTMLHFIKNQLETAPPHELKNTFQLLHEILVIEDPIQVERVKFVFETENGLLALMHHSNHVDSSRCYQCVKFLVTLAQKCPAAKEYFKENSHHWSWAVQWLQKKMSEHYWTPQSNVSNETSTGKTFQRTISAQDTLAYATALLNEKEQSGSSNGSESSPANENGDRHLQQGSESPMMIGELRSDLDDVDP
Outline: as §1

[4] = target: T3, USP25 (UniProt Q9UHP3)
T3 sequence (whole entry): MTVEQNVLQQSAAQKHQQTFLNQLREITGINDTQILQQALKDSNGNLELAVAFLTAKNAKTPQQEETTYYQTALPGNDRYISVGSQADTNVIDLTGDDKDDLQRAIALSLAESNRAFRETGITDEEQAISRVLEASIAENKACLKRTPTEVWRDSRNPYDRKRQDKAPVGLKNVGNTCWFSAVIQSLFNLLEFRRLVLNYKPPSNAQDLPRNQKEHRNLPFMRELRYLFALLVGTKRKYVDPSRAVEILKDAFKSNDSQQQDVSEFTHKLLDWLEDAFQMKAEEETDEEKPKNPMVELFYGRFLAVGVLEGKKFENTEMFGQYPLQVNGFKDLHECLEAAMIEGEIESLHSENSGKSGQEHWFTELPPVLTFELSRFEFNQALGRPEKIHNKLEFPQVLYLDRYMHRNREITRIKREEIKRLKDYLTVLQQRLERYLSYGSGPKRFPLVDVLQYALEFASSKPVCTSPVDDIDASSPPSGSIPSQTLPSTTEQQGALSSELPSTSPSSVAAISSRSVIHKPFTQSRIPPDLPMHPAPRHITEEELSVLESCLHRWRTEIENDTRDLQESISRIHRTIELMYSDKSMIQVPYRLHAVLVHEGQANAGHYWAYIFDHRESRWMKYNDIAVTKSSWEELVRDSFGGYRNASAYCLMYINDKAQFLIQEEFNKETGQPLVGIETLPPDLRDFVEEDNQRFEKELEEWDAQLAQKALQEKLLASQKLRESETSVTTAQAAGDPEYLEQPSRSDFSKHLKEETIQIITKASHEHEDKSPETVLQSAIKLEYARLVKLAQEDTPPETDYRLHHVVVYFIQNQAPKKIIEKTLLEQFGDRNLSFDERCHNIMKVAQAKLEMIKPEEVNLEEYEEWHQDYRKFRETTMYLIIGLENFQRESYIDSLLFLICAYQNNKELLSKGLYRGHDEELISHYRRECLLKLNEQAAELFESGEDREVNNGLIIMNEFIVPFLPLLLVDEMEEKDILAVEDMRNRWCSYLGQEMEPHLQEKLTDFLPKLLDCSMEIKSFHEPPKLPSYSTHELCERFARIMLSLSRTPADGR
Outline: as §1

[5] = target: T4, USP28 (UniProt Q96RU2)
T4 sequence (whole entry): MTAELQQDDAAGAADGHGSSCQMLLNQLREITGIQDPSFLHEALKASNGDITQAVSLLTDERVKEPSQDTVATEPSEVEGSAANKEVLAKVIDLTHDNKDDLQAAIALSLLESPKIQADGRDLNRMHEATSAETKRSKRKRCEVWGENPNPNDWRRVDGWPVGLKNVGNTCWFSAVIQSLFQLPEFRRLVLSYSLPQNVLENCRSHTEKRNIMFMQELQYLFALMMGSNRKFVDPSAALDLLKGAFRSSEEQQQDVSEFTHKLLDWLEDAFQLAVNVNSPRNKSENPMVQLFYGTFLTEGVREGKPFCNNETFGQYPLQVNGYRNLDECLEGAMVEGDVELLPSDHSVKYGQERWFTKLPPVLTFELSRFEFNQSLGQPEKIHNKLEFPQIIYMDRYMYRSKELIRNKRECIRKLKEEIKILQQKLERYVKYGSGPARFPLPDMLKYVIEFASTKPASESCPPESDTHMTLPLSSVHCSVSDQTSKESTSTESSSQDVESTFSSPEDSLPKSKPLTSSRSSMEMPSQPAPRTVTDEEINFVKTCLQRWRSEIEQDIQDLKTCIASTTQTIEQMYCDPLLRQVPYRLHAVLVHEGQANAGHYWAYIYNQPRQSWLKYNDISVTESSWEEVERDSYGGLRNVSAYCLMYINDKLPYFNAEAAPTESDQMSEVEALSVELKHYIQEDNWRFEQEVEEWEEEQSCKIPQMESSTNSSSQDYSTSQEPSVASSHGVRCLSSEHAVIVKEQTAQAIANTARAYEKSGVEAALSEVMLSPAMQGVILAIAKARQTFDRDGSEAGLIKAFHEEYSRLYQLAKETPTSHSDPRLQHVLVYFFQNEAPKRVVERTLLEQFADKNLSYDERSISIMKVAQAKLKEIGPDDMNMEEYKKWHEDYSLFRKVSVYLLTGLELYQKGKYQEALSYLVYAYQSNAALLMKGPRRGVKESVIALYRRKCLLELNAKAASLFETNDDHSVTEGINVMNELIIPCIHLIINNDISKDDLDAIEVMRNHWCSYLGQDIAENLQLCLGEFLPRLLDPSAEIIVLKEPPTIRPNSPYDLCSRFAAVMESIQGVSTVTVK
Outline: as §1

Measured: log2 ratio of Biotin-Ahx-Ub-VS probe labelling

CCCn1nccc1NC(=O)CCl
inactive: [1] -0.237 | [2] 0.165 | [3] -0.693 | [4] -0.184 | [5] -0.445
